# Compounds without any hit were thinned out: in the full panel of roughly 83,000, 20% have a hit.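 The endpoint reported here, percent growth, reads 100 for growth as untreated, 0 for no net growth and -100 for all cells dead.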 A number with no mark means an inactive call. Calls of active or inactive are those of the source. How the source made its calls: active means growth percent below 10; inactive means the rest.
# Legend:
# Assay in all cases: NCI-60 one-dose screen, 48 h (100 = growth as untreated, 0 = no growth, -100 = all killed)
# [1] = test system: SR leukemia; conditions: 10 µM
# [2] = test system: RPMI-8226 leukemia; conditions: 10 µM
# [3] = test system: OVCAR-8 ovarian; conditions: 10 µM
# [4] = test system: OVCAR-5 ovarian; conditions: 10 µM
# [5] = test system: OVCAR-4 ovarian; conditions: 10 µM
# [6] = test system: SK-OV-3 ovarian; conditions: 10 µM
# [7] = test system: IGROV1 ovarian; conditions: 10 µM
# [8] = test system: OVCAR-3 ovarian; conditions: 10 µM
# [9] = test system: HS 578T breast; conditions: 10 µM
# [10] = test system: NCI/ADR-RES ovarian; conditions: 10 µM
# [11] = test system: T-47D breast; conditions: 10 µM
# [12] = test system: BT-549 breast; conditions: 10 µM
# [13] = test system: MDA-MB-435 melanoma; conditions: 10 µM
# [14] = test system: SW-620 colon; conditions: 10 µM
# [15] = test system: MCF7 breast; conditions: 10 µM unless noted
# [16] = test system: HCT-116 colon; conditions: 10 µM
# [17] = test system: KM12 colon; conditions: 10 µM
# [18] = test system: HCC-2998 colon; conditions: 10 µM
SMILES,growth [1],growth [2],growth [3],growth [4] [%],growth [5],growth [6] [%],growth [7] [%],growth [8] [%],growth [9],growth [10] [%],growth [11] [%],growth [12] [%],growth [13],growth [14],growth [15],growth [16],growth [17],growth [18]
CC(C)C1CCCCC1O (stereo not drawn),130%,105%,109%,91,118%,109,130,117,105%,104,107,105,100%,107%,107%,109%,107%,
Cc1cc(=O)[nH]c(NN=C2CCCC2)n1,103%,107%,112%,99.4,114%,103,107,110,121%,121,103,122,110%,111%,104%,107%,110%,
O=C(O)C(Cc1ccccc1)C(=O)O,101%,109%,109%,111,96.3%,103,113,110,104%,106,103,99.1,111%,,99.8%,96.8%,107%,106%
CCOC(=O)C1=C(C)NC(=O)NC1c1cccs1 (stereo not drawn),76.5%,99.8%,94.1%,122,117%,105,113,118,99%,111,102,123,125%,105%,101%,116%,109%,
FC(F)(F)c1ccc2c(c1)N(CCCN1CCN(C3CC3)CC1)c1ccccc1S2,7.62% (active),51.9%,46.9%,89.7,73.6%,83.9,50.2,24.9,75.3%,61.2,87.8,61,57.7%,38.9%,77.3%,42.7%,59.6%,
NNc1ccccc1C(=O)O,112%,112%,110%,88.9,111%,115,118,119,108%,107,107,103,116%,101%,104%,112%,108%,
CC12CC3CC1C(C(=O)O2)C3C(=O)O (stereo not drawn),93.1%,108%,104%,97.8,111%,95.6,114,101,108%,97.5,108,122,109%,,108%,118%,101%,95.8%
CC(O)COc1ccc(-c2ccccc2)cc1 (stereo not drawn),94.4%,97.7%,108%,98.9,111%,105,115,108,106%,110,94,104,104%,103%,100%,97.7%,105%,
S=c1nn[nH]c2ccccc12,92.2%,117%,103%,105,114%,99.8,97.7,111,109%,105,109,106,120%,113%,99.2%,103%,101%,
Cc1ccc(O)c(C(=O)c2ccccc2)c1,113%,113%,111%,96.3,110%,119,113,104,108%,105,109,99.1,110%,100%,105%,102%,106%,
O=C1c2ccccc2C(=O)N1OCc1ccccc1,93.4%,102%,105%,97.2,105%,99.2,94.4,105,113%,116,92.1,118,110%,107%,99.5%,99.8%,105%,
CCCCCCCCOC(=O)c1ccccn1,125%,101%,103%,95,104%,95.2,103,110,106%,98.8,96.4,94.5,116%,98.3%,96.2%,94.2%,103%,
CCCCOC(OCCCC)c1ccccc1,103%,110%,108%,107,109%,115,115,105,111%,97.9,100,107,112%,110%,97.8%,112%,110%,
OCC1OC(OC2C(O)C(CO)OC2(CO)OC2OC(CO)C(O)C(O)C2O)C(O)C(O)C1O (stereo not drawn),106%,97.9%,113%,107,100%,108,123,121,110%,107,110,105,111%,111%,95%,97.8%,109%,
CC(CC(=O)c1ccccc1)c1ccccc1 (stereo not drawn),101%,104%,102%,113,109%,127,101,116,118%,118,104,107,99.8%,102%,105%,106%,113%,
OCCN1CCOCC1,104%,107%,110%,101,110%,109,117,122,106%,116,106,115,116%,113%,94.8%,97.2%,111%,
CC(=O)c1cc2c(cc1F)C(C)(C)CCC2(C)C,92.5%,114%,104%,90.1,103%,105,101,101,99%,99.3,109,101,106%,102%,101%,94.4%,107%,
CC(C)OC(C(=O)O)c1ccccc1 (stereo not drawn),125%,105%,109%,97.1,96.2%,100,124,110,112%,104,91.5,100,115%,103%,93%,101%,105%,
O=[N+]([O-])c1ccc(S(=O)(=O)NN=C2CCCCC2)cc1,96.9%,110%,101%,114,99.5%,100,103,114,141%,115,107,95.5,114%,114%,102%,97.8%,110%,
O=c1[nH]n(-c2ccccc2)c(=O)cc1Cl,87.8%,97.5%,101%,104,112%,103,102,108,111%,107,97.8,100,110%,102%,96.8%,103%,112%,

SMILES,growth [1],growth [2],growth [3],growth [4] [%],growth [5],growth [6] [%],growth [7] [%],growth [8] [%],growth [9],growth [10] [%],growth [11] [%],growth [12] [%],growth [13],growth [14],growth [15],growth [16],growth [17],growth [18]
CC(C)(C)c1cc(O)c(C(C)(C)C)cc1O,92.5%,54.1%,93%,97.2,74.6%,125,110,99.2,98.8%,100,95,81.3,91.9%,97%,83.7%,86.6%,101%,
O=C(N/N=C/c1ccccc1O)Nc1nn[nH]n1,102%,95.6%,101%,92.3,102%,113,111,116,99%,109,105,111,98.3%,101%,88.6%,89%,114%,
CCOc1ccc(Br)cc1/C=N\N=C\c1cc(Br)ccc1OCC,92.4%,95.5%,95.6%,107,113%,117,103,96.8,143%,120,93,108,103%,101%,101%,97.8%,94.2%,
COc1ccc(C(O)c2ccccc2)cc1 (stereo not drawn),102%,108%,97.3%,102,92.6%,99.2,99.3,107,108%,105,87.3,121,102%,90.3%,97.5%,110%,93.7%,
O=c1[nH]c(O)c(/C=C2/C=Nc3ccccc32)[nH]1,76.3%,78%,98.1%,96,90%,112,93.8,100,95.1%,96.4,85.5,107,102%,104%,56.3%,96.4%,88.4%,
N#CSc1cc(S(N)(=O)=O)ccc1N,116%,109%,102%,107,108%,108,106,113,115%,108,104,98.6,120%,107%,94.5%,102%,107%,
C[C@]12CC[C@@H]3c4ccc(OCC(=O)O)cc4CC[C@H]3[C@@H]1CCC2=O,88.5%,121%,109%,107,95.8%,115,107,101,95.5%,96.4,114,102,116%,102%,130%,103%,105%,
CC(=O)OC(OC(C)=O)C1CCCO1 (stereo not drawn),135%,114%,103%,100,97.9%,105,110,114,105%,94.5,101,95.8,108%,107%,92.1%,91.3%,101%,
Oc1ccccc1O,75.5%,60.1%,86.3%,106,77.4%,120,79.1,92.3,112%,90.2,95.2,96,110%,94.7%,82.5%,87.6%,86.5%,
CCC(C)(C)C1CCC(O)CC1 (stereo not drawn),102%,101%,102%,92.5,107%,103,107,104,101%,96.7,97.5,96.6,112%,101%,104%,98.9%,96%,
CC1NC(=O)NC1CCCCCC(=O)O (stereo not drawn),118%,84%,94.8%,97.6,112%,109,125,108,106%,113,101,105,117%,105%,99.8%,105%,98.7%,
O=C(O)c1cccc([N+](=O)[O-])c1O,94.4%,107%,113%,112,111%,98.4,94.4,116,112%,102,101,93.6,101%,105%,119%,98.9%,110%,
CN(c1ccccc1)c1ncnc2c1ncn2C,98.2%,106%,102%,121,103%,105,118,111,103%,105,100,101,106%,97.9%,97.8%,104%,108%,
CCOC(=O)Nc1nn[nH]n1,103%,106%,111%,92.3,111%,116,110,103,93.7%,103,113,106,111%,90.2%,103%,107%,106%,
C[N+](C)(C)C(=O)c1ccccc1,102%,111%,113%,98.7,115%,104,115,113,118%,113,90.4,101,114%,107%,96.2%,97.9%,112%,
CCOC(=O)CSc1c([N+](=O)[O-])ncn1C,86.4%,99.7%,103%,91.8,105%,110,95.5,103,103%,101,101,,101%,103%,88.2%,103%,96.2%,107%
Cc1cc(=O)n(-c2ccc(F)cc2)[nH]1,97.1%,94.2%,95.2%,94.9,99.2%,95.3,102,103,102%,109,69.5,,105%,103%,86.7%,104%,106%,106%
C=CC(=O)OCCCCCCCC,82.6%,104%,105%,101,109%,108,114,103,109%,105,105,,106%,103%,95.3%,100%,101%,104%
Cc1cc(N2CCC(N3CCCC3)CC2)nc(/N=C(\N)Nc2ccc(Cl)c(Cl)c2)n1,-54.3% (active),-36.7% (active),-9.16% (active),19,-13.2% (active),88.3,12.3,69.7,-25.8% (active),30.3,106,,-98.6% (active),-56% (active),-44.7% (active),-93.3% (active),9.92% (active),-82.2% (active)

# — PubChem BioAssay (NCI)
